Compound activity deposited in PubChem by National Center for Advancing Translational Sciences (NCATS).
FBPA Giardia inh – inhibitors of Giardia lamblia fructose-1,6-bisphosphate aldolase; actives 0.71% (n = 290,000); Potency, µM (titrated, usually from 59.6 µM), inactives show top-dose activity, negative = inhibition, hits mostly inhibitors; purified Giardia FBPA; A8B2U2; also: potency is read from the fitted curve at half-maximal effect; % is scaled to controls: 0 for no effect and ±100 for the full control effect; nearly all actives have a fitted effect of over 55% in size
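Giardia FBPA (40 nM reagent) was preincubated 10 min at RT with compound (up to 57.5 uM final), then substrate plus GAPDH/TPI/NAD/arsenate coupling system with diaphorase/resazurin was added; resorufin fluorescence (525/598 nm) was read after 20 min.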
Cycloheximide cs – counter-screen hit for Shiga toxin inhibitors, cycloheximide; max response, %; actives 12% (n = 300,000); AID 2314; cell reporter, cycloheximide protein synthesis inhibition counterscreen; in the data active = max response mostly above about 13%, no sharp cut-off; inactive = mostly below about 14%; also: read at 38.3 µM for the half of the compounds with a filed dose; 0% is about no effect
LmPK inh – blocks Leishmania mexicana pyruvate kinase activity; Q27686; AID 1721; actives 0.37% (n = 290,000); purified LmPK, Kinase-Glo ATP luminescence, 1 h; Potency, µM (titrated, usually from 57.5 µM), for the others: at the top dose activity change, negative = inhibition, most hits filed as inhibitors; also: potency is read from the fitted curve at half-maximal effect; % is scaled to controls: 0 for no effect and ±100 for the full control effect
Target sequence (Q27686 whole entry, looked up): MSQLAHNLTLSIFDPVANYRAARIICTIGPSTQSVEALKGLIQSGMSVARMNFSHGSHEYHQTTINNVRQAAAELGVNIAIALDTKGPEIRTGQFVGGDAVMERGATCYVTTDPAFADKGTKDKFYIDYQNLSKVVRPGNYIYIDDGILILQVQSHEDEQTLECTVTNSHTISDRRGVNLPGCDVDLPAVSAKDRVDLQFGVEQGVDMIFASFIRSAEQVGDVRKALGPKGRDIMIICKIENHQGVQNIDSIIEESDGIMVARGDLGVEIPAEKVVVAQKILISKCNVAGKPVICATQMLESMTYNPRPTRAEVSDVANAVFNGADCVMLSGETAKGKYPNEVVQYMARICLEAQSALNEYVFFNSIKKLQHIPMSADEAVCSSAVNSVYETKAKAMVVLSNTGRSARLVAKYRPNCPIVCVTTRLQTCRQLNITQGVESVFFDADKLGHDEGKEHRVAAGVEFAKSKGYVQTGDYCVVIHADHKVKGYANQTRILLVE
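Screened at intermediate enzyme activity to detect both inhibitors and activators: LmPK at 0.1 nM, with a 0.5 nM enzyme column as activation reference. PEP 0.5 mM, ADP 0.1 mM; ATP detected by luminescence after 1 h.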
Sm TGR inh – blocks Schistosoma mansoni thioredoxin glutathione reductase; Q962Y6; purified TGR, DTNB reduction, TNB absorbance 405 nm; Potency, µM (series often up to 114 µM), without a hit: at the highest dose activity change, negative = inhibition, usual class: inhibitors; actives 3% (n = 360,000); AID 485364; also: potency is read from the fitted curve at half-maximal effect; % is scaled to controls: 0 for no effect and ±100 for the full control effect; nearly all actives have a fitted effect of over 60% in size
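TGR 20 nM + NADPH 100 uM (dispensed conc.), cpd preinc 15 min RT; start with NADPH (500 uM addition) then DTNB (15 mM addition). Kinetic TNB absorbance, 405 nm filter. Four-parameter Hill fit across titration.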
TbPYK inhibitor – inhibitors of Trypanosoma brucei pyruvate kinase. Q57TT1. TbPYK enzyme, Kinase-Glo Plus ATP luminescence, 45 min. Potency, µM (doses to about 76.8 µM), without a hit: top-dose activity, negative = inhibition, hits mostly inhibitors. actives 0.12% (n = 410,000). AID 624173; also: potency is read from the fitted curve at half-maximal effect; % is scaled to controls: 0 for no effect and ±100 for the full control effect; nearly all actives have a fitted effect of over 50% in size
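Luminescence from Kinase-Glo Plus, added after a 45-minute room-temperature reaction, served as the end-point read-out. The enzyme and substrate were preincubated with compound before ADP (130 uM final) initiated turnover. Concentration-effect curves came from normalized qHTS data.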
Shiga toxin inh – inhibitors of Shiga toxin in Vero cells; Vero cells, Shiga toxin protein synthesis inhibition reporter; inhibition, % at 38.7 µM; actives 9.2% (n = 290,000); in the data active = inhibition mostly above about 28%, no sharp cut-off; inactive = mostly below about 43%; also: 0% is about no effect
Starred values were filed as active, the others as inactive; ? = inconclusive; / = no result given; [ ] = remark or other dose. Many of the other results were omitted from the sample, so hits are more common in it than they were. Unless noted, calls follow the shape of the dose curve; as a rule, active = well fitted curve in the direction sought with a large enough effect; inconclusive = small, poorly fitted or top-dose-only effect, or another doubt; inactive = no such curve, though single readings can be large; an effect the other way counts as inactive or inconclusive.

SMILES | FBPA Giardia inh | Cycloheximide cs | LmPK inh | Sm TGR inh | TbPYK inhibitor | Shiga toxin inh
CCOc1cc(/C=C2\SC(=N)N(c3nonc3N)C2=O)ccc1OCC(N)=O | -7.8% | 0.4 | 0.9% | 6.9% | -5.7% | -13.3
COc1cc(/C=N/Nc2ccccc2[N+](=O)[O-])cc(OC)c1O | 0.2% | 26.2* | -5.1% | -4.0% | -12.5% | 87.9*
CC(=O)c1ccc(NC(=O)C(C)OC(=O)/C=C/c2ccco2)cc1 (centres undefined) | / | / | / | / | 4.9% | /
CCOc1ccc(N2C(=O)CC(N3CCN(c4ccc(F)cc4)CC3)C2=O)cc1 (centres undefined) | 0.4% | -4.4 | 3.4% | 44.7µM* | 1.2% | -13.0
Cc1cccc2nc(=S)n(C(=O)c3ccco3)n12 | 0.3% | 61.7* | 12.6µM* | 22.4µM* | -20.1% | 197.5*
Cc1ccc(N(C(=O)Nc2ccccc2)C2=NCCC2)cc1 | 14.9% | 17.5* | 2.5% | -4.6% | 2.0% | 19.1
O=C(NC1CCCCCC1)C1CCC(=O)N(Cc2ccccc2F)C1 (centres undefined) | -3.3% | 26.7* | -3.5% | 2.5% | -1.9% | 25.8
COc1ccsc1C(=O)NCCN1CCOCC1 | 2.2% | -3.7 | -4.8% | 4.3% | -1.2% | -6.1
O=C(c1cc(-c2ccc(O)cc2)on1)N1CCCC1 | 11.3% | 37.1* | -6.5% | 3.4% | 6.2% | 97.1*
CN1CCc2c(sc3nc(NN)n(-c4ccc(Cl)cc4)c(=O)c23)C1 | 6.2% | 6.9 | -1.9% | -22.0% | -8.3% | 29.5*
CC1CCC/C=C/C(=O)c2c(O)cc(O)cc2CC(=O)O1 (centres undefined) | ? | -5.2 | 0.1% | 7.94µM* | -3.1% | -12.4
O=C(NCCC1=CCCCC1)c1ccc(Cl)cc1 | -3.9% | 32.6* | 0.4% | 15.8% | / | 45.8
Cc1ccc(C(=O)NCC(c2cccs2)S(=O)(=O)c2cccs2)cc1C (centres undefined) | / | / | / | ? | -0.6% | /
C/C(=N\NC(=O)c1ccn(C)n1)c1ccc(NC(=O)c2cccc(F)c2)cc1 | / | 58.2* | -2.9% | -0.1% | 1.5% | 169.9*
CC1=C(C(=O)Nc2ccccc2)C(c2ccccc2C)n2nc(SCC(=O)c3ccc(C)cc3)nc2N1 (centres undefined) | / | / | / | -0.4% | -6.7% | /
CCS(=O)(=O)NCCc1sc2nc(-c3ccc(OC)cc3)nn2c1C | / | / | / | -10.4% | 2.3% | /
CCC(=O)Nc1ccc(Br)cn1 | 2.3% | 10.7 | 9.4% | 9.6% | 4.1% | -5.5
N/C(=N\OC(=O)c1cccc(Br)c1)c1ccncc1 | 1.5% | 34.9* | 1.8% | 2.0% | -4.0% | 83.4*
COc1ccc(-c2nc(CN3CCC(C(=O)NCCCOC(C)C)CC3)c(C)o2)cc1OC | / | / | / | -2.1% | 0.5% | /
Cc1ccc(/C=C/C(=O)O)cc1S(=O)(=O)N1CCCCC1 | 9.3% | -3.2 | -1.1% | -16.0% | 1.3% | -1.6
C(=N\Nc1nc(Nc2ccccc2)nc(Nc2ccccc2)n1)/c1ccncc1 | 0.8% | -1.6 | 2.4% | / | 1.8% | -9.2
CCCS(=O)(=O)N1CCCC(c2nc(-c3cccc(OC)c3)no2)C1 (centres undefined) | -0.6% | 17.8* | 3.2% | -0.9% | -3.4% | 44.7
O=C(Nc1ccc(Cl)cc1C(=O)c1ccccc1)c1ccccc1 | 11.4% | -4.6 | 0.9% | 7.2% | 1.7% | -13.7
CC(=O)c1ccc(NC(=O)CN2CCCCCC2)cc1 | 9.7% | 18.1 | -2.3% | -1.4% | 0.1% | 37.1
CSc1ccc(CCNC(=O)CCc2c(C)nc3c4cccnc4nn3c2C)cc1 | / | / | / | -1.8% | -6.4% | /
SMILES | FBPA Giardia inh | Cycloheximide cs | LmPK inh | Sm TGR inh | TbPYK inhibitor | Shiga toxin inh
COc1cc(/C=C/C(=O)O)cc(S(=O)(=O)NCCO)c1OC | 1.0% | -6.9 | 0.6% | -10.9% | 2.8% | -11.0
Oc1ccc(Br)cc1/C=N/N1CCCCC1 | 0.2% | 52.4* | ? | 6.6% | -11.1% | 81.9*
COc1cc2c(c(OC)c1OC)-c1c(cc3c(c1OC)OCO3)CC(C)C(C)(O)C2 (centres undefined) | / | / | / | / | 1.2% | /
COc1ccc(C)cc1S(=O)(=O)N(C)CC(=O)NCc1ccco1 | -1.7% | -1.5 | 8.9% | 31.6µM* | -17.2% | -6.5
CC(=O)O[C@H]1C2=CO[C@H](C)[C@H]3[C@H]4C5=C([C@H](O)[C@H]6O[C@@H]6C5=O)[C@H](O[C@H]4C)[C@@]23C(=O)[C@H]2O[C@@H]21 | -1.1%[12.9 µM] | / | / | / | / | /
O=C(COc1ccccc1)NCc1ccco1 | / | / | / | / | -0.1% | /
Cc1ccc2c(CC(=O)NNC(=O)c3ccccc3)coc2c1 | -0.3% | 1.0 | -4.4% | -10.7% | -0.3% | 13.8
O=C(CCCOc1ccc(Cl)cc1Cl)Nc1ccncc1 | -7.2% | 14.8* | 0.3% | -32.4% | -7.9% | 24.6
COc1ccc(N2CCN(C(=O)COC(=O)c3cccc(S(=O)(=O)Nc4cccc(C)c4)c3)CC2)cc1 | / | / | / | -4.1% | -2.6% | /
COc1ccc(NC(=O)C2CC(=O)N(c3ccccc3F)C2)cc1S(=O)(=O)N1CCCCC1 (centres undefined) | / | / | / | / | -0.3% | /
CC(C)CNc1ncnc2c1ncn2[C@H]1CN(Cc2ccco2)C[C@@H](CO)O1 | / | / | / | / | 3.8% | /
Cc1cc(C)cc(OCC(=O)O/N=C(\N)c2ccccn2)c1 | 0.3% | 31.4 | 2.5% | -1.7% | -0.3% | 67.7
CCOC(=O)c1c(NC(C)=O)sc(C(=O)NC2CCCC2)c1C | 10.6% | -6.4 | -1.4% | 10.9% | -2.4% | -6.9
Cc1nc2ccccc2[nH]c1=O | 0.0% | -0.1 | 4.0% | 78.1% | 26.8% | 16.6
COc1ccc(N2CCC(CNC(=O)Nc3ccc(OC)cc3OC)C2)cc1 (centres undefined) | ? | -2.3 | 1.5% | 44.7µM* | -22.4% | -31.6
COc1ccccc1N1CCN(CC(=O)c2c(C)[nH]c3ccccc23)CC1 | 1.1% | -5.9 | 0.6% | 31.6µM* | -0.7% | -5.8
N#Cc1ccccc1OCC(=O)NC(=O)NCc1ccccc1 | 6.1% | 8.5 | -1.8% | 11.0% | -1.7% | 21.0
Nc1nc(SCc2ccc(F)cc2)ns1 | -5.2% | 40.3* | -3.9% | 5.0% | -6.2% | 69.5*
O=C(N/N=C\C=C\c1ccco1)C1COc2ccccc2O1 (centres undefined) | ? | 6.3 | 7.9% | 3.16µM* | -11.1% | -11.9
O=C(Nc1cccc2ccccc12)c1ccc([N+](=O)[O-])s1 | -1.3% | 2.1 | 0.1% | -10.2% | 1.9% | 6.8
COc1ccc2cc1Oc1ccc(cc1)C[C@H]1c3cc(c(OC)cc3CCN1C)Oc1c(OC)c(OC)cc3c1[C@@H](C2)N(C)CC3 | -7.6%[21.7 µM] | / | / | 35.5µM* | 1.7% | /
CCC(CC)C(=O)Nc1cc(NC(=O)C(CC)CC)cc(C(=O)O)c1 | 7.3% | -0.9 | 2.2% | 1.8% | 1.6% | -3.4
Cc1ccc(NC(=O)Cn2c(=O)n(CC3CCC(C(=O)NC(C)C)CC3)c(=O)c3sccc32)cc1 (centres undefined) | / | / | / | 22.7% | -17.2% | /
O=C(CSc1nc2ccccc2o1)N/N=C/c1ccccc1 | -4.6% | 24.8* | 0.4% | 5.1% | -0.2% | 61.0*
COc1ccc(C2=C(C(C)=O)Sc3nnc(-c4ccc(C)cc4)n3N2C(C)=O)cc1OC | / | / | / | -2.8% | 2.3% | /
